The results in this text go back to PubChem BioAssay.

Active and inactive are the calls of the source.

The subject of test [1] is Plasmodium falciparum Sir2 (PF13_0152, Sir2A). Briefly: Plasmodium falciparum Sir2A binding compounds – biochemical, small-molecule microarray, 635 nm fluorescence, primary screen (AID 1098).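 Also: score merges spot fluorescence intensity with its signal-to-noise ratio.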 As to conditions: fluorescence 635 nm, higher = more signal.
A short description of test [2]: probe aDKK1 binding to arrayed compounds – biochemical, biotinylated probe, 635/667 nm fluorescence, primary screen (AID 1099).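 Also: score merges 667nm spot fluorescence with signal to noise across triplicate slides; reference of the scale not given here.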 As to conditions: small-molecule microarray, higher = more signal.
Test [3] in a line: probe aCHRDL2 binding to arrayed compounds – biochemical, biotinylated probe, 635/667 nm fluorescence, primary screen (AID 1100). The following applies: small-molecule microarray, higher = more signal.
Test [4] can be described thus: change in splice reporter luminescence, either direction, cell-based, HEK293, spliceosome inhibition project, primary screen (AID 1101).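 Also: HEK293 cells carrying a splicing-competent luciferase reporter gene; test concentration not given here.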 The following applies: HEK293 splicing luciferase reporter, 24 h, higher = more signal, called active from +8 up or from −8 down. On the technique in general: Reporter assays use an easily measured gene product as a stand-in for the process of interest.

The target in test [5] is Fibroblast growth factor 10 (Homo sapiens) (UniProt O15520). Kind of test: compounds binding fibroblast growth factor 10 – biochemical, small-molecule microarray, 635 nm fluorescence, primary screen (AID 1102). The following applies: FGF10 binding, fluorescence 635 nm, higher = more signal.
In test [6] the test system is glycogen synthase kinase-3 (GSK3A per assay name; protocol says GSK3B). Briefly: compounds binding glycogen synthase kinase-3 – biochemical, small-molecule microarray, 635 nm fluorescence, GSK3A, primary screen (AID 1103). Also: the record names both GSK3A and GSK3B. The following applies: fluorescence 635 nm, higher = more signal.
Test [7] deals with Epidermal growth factor receptor (Homo sapiens) (UniProt P00533). Kind of test: compounds binding epidermal growth factor receptor – biochemical, small-molecule microarray, 635 nm fluorescence, primary screen (AID 1104).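 Also: score merges 667 nm emission intensity with spot signal to noise over triplicate slides.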 The following applies: EGFR binding, higher = more signal.
For test [8], the target named is Follistatin-related protein 3 (Homo sapiens) (UniProt O95633). Kind of test: compounds binding follistatin-related protein 3 – biochemical, small-molecule microarray, 635 nm fluorescence, primary screen (AID 1105).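 Also: score merges emission near 667 nm and signal to noise per printed spot across three slides.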 As to conditions: FSTL3 binding, higher = more signal.
For test [9], the target named is Dickkopf-related protein 1 (Homo sapiens) (UniProt O94907). Kind of test: small molecules binding DKK1 protein – biochemical, small-molecule microarray, 635 nm fluorescence scan, primary screen (AID 1106).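 Also: score merges emission near 667 nm with signal to noise over three replicate slides.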 The following applies: higher = more signal.
The subject of test [10] is Inhibin beta A chain (activin A). Briefly: small molecules binding activin A – biochemical, small-molecule microarray, 635 nm fluorescence scan, primary screen (AID 1107).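 Also: mouse activin A protein probed at 4.33 µg/mL on printed slides; score merges bound-protein fluorescence near 667 nm with spot signal-to-noise.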 As to conditions: INHBA, higher = more signal.

Sequence of Follistatin-related protein 3 (Homo sapiens) (O95633 whole entry, looked up): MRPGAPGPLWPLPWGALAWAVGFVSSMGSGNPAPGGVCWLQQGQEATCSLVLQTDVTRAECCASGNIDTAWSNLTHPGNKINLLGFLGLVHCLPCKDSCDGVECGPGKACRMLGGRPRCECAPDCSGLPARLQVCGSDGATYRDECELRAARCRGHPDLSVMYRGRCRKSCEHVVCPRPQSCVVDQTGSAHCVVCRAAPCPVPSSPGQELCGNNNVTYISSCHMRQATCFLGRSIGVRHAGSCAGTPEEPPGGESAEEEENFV
Sequence of Fibroblast growth factor 10 (Homo sapiens) (O15520 whole entry, looked up): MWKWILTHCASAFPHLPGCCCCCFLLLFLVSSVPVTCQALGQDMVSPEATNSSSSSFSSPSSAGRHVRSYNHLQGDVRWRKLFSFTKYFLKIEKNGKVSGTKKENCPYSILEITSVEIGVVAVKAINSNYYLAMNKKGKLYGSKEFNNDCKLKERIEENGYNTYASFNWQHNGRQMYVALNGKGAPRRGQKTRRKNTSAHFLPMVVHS
Sequence of Dickkopf-related protein 1 (Homo sapiens) (O94907 whole entry, looked up): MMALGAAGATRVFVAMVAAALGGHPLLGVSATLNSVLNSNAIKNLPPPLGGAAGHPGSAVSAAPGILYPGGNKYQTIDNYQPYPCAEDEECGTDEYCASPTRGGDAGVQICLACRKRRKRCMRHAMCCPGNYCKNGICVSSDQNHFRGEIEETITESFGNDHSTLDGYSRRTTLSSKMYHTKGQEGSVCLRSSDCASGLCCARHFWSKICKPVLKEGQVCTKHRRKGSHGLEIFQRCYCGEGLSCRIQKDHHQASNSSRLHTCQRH
Sequence of Epidermal growth factor receptor (Homo sapiens) (P00533 whole entry, looked up): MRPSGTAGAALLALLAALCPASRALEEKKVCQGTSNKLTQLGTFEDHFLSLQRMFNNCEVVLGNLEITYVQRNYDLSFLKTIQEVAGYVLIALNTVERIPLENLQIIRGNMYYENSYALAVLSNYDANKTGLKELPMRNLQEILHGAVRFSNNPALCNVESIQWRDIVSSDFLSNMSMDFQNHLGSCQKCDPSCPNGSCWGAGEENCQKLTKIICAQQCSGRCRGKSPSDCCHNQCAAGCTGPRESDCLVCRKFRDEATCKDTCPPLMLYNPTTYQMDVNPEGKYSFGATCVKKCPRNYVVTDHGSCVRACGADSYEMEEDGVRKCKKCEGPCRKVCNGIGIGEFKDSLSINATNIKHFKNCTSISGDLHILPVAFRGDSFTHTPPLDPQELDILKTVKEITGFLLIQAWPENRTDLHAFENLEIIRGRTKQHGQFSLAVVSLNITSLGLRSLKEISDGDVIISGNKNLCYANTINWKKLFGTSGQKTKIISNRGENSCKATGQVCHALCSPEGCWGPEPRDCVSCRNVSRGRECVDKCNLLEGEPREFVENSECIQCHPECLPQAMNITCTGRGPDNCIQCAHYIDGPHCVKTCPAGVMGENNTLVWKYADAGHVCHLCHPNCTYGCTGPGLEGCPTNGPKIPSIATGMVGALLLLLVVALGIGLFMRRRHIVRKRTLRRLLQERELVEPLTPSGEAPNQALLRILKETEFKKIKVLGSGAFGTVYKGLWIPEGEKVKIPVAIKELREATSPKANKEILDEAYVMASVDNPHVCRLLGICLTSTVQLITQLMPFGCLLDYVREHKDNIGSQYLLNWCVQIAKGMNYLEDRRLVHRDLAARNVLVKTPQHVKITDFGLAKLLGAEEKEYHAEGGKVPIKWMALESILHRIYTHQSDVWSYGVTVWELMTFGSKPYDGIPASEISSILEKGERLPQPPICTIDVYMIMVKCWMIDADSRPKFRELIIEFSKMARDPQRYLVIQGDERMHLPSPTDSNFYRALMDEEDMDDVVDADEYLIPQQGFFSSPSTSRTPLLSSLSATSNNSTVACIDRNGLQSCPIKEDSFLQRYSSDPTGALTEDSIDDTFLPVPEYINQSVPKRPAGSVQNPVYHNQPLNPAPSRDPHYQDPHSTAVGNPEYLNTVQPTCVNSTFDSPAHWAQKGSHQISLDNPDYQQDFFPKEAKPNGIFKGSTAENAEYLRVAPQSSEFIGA

As for `COCCCNC(=O)[C@@]1(Cc2ccccc2CN=[N+]=[N-])N=C(c2ccc(OCCCO)cc2)O[C@H]1c1ccccc1N=[N+]=[N-]`, the composite z-score in [1] amounted to 1.61; in test [2], 1.05; in test [3], 1.28; in test [5], 1.35; in test [6] it was 1.22; in test [7], 0.15. The composite z-score in test [8] is 0.706; in [9], 0.0902; in test [10] it was 0.542. In test [4], the z-score is -1.26 (inactive).
Regarding `O=C1C2C=CC(C(O)c3ccccn3)N(Nc3ccccc3)C2C(=O)N1c1ccccc1` (stereo not given), the composite z-score is 0.687 in test [1]; 0.264 in [2]; 0.5 in [3]; -0.191 in [5]; -0.326 in test [6]; -0.441 in [7]. The composite z-score was -0.656 in test [8], -0.341 in test [9] and 0.826 in test [10]. For the same compound, the z-score in test [4] was 0.383 (inactive).
Take `C[C@@H]1ON(c2ccccc2)[C@H](c2ccccc2)[C@H]1C(=O)N1C(=O)OC[C@H]1Cc1ccccc1`: the composite z-score in [1] is 0.342; in test [2] it was -0.327; in test [3] it was -0.503; in test [5] it was 0.423; in test [6], 0.149; in test [7], 0.569. In addition, the figures for the composite z-score in test [8], in test [9] and in test [10] were 0.697, 0.471 and 0.106, respectively. Besides, the z-score in test [4] was -0.34 (inactive).
As for `CC(C)c1ccc(NN2C(C(O)c3ccccn3)C=CC3C(=O)N(c4ccccc4)C(=O)C32)cc1` (stereo not given), the composite z-score in test [1] was determined as 1.52; in test [2], 0.753; in [3], 0.105; in [5], 1.53; in test [6] it was 1.31; in [7], 0.69. For the same compound, the composite z-score in test [8] is 1.33; in [9], 0.454; in test [10] it was -0.75. Moreover, the z-score in test [4] was -0.684 (inactive).
Take `O=C1CSC(c2cccc([N+](=O)[O-])c2)N1c1ccccc1` (stereo not given): the composite z-score in [1] was -0.125; in test [2], 0.136; in test [3], -0.342; in test [5], 0.523; in [6], 0.401; in test [7], 0.354. Also, the composite z-score in test [8] stood at 0.404; in test [9], 0.661; in test [10] it was 0.154. Further, the z-score in [4] is 0.187 (inactive).
As for `C=CCC(OC(C)=O)[C@@H]1[C@@H](N(Cc2cccc3ccccc23)C(=O)c2ccc(C)cc2)c2cc(OCCCO)ccc2N1C(=O)c1ccc2ccccc2c1` (stereo not given in full), the composite z-score is -0.269 in test [1]; -0.259 in [2]; 0.281 in [3]; 0.11 in test [5]; 0.0882 in test [6]; 0.286 in test [7]. The values for the composite z-score in test [8], in test [9] and in [10] were 0.421, 0.181 and 1.08, respectively. Also, the z-score in test [4] is -1.86 (inactive).
With `COc1ccc(C#Cc2ccc3c(c2)[C@]2(C(=O)N3)[C@H](C(=O)O)[C@H]3C(=O)O[C@H](c4ccccc4)[C@H](c4ccccc4)N3[C@@H]2c2ccc(OCCO)cc2)cc1`, the composite z-score in [1] was 1.48; in test [2] it was 0.192; in test [3], 0.296; in test [5], 0.929; in test [6], 0.984; in [7], 0.45. Besides, the composite z-score in test [8] was 0.486; in [9], 0.195; in [10] it was -0.159. In test [4], the z-score is -0.825 (inactive).
Regarding `COCCOC(=O)N1C(=O)[C@@]2(c3cc(C#Cc4ccc(OC)cc4)ccc31)[C@H](C(N)=O)[C@H]1C(=O)O[C@H](c3ccccc3)[C@H](c3ccccc3)N1[C@@H]2c1ccc(OCCO)cc1`, the composite z-score in [1] is 1.43; in test [2] it was -0.178; in [3], -0.13; in test [5] it was 1.42; in [6], 1.33; in [7] it was 0.769. Also, the composite z-score in [8] is 1.34; in test [9], 0.631; in test [10], 0.343. For the same compound, the z-score in [4] was -0.853 (inactive).
Consider `CCCN1C(=O)[C@@H]2Cc3c([nH]c4ccccc34)[C@@H](c3cccc(O)c3)N2C1=O`, for which the composite z-score in test [1] was 0.292; in [2] it was -0.0726; in [3] it was -0.0794; in [5] it was 0.415; in [6], 0.718; in test [7] it was 0.578. Moreover, the composite z-score in [8] came out at 0.493; in [9], 1.14; in test [10] it was 0.275. Further, in test [4], the z-score was 1.08 (inactive).
As for `C=C[C@H](C)[C@H](OC(=O)Nc1ccc(SC)cc1)c1ccc(O)c2ccccc12`, the composite z-score in test [1] is 0.454; in test [2], -0.579; in test [3], -0.121; in [5], 0.0716; in test [6], -0.266; in test [7] it was -0.0236. The figures for the composite z-score in test [8], in test [9] and in [10] were 0.284, 0.159 and 0.289, respectively. The z-score in test [4] is -2.12 (inactive).
On to `COc1cc2c(cc1OC)CN(C(=O)[C@@H]1[C@H]3C(=O)O[C@H](c4ccccc4)[C@H](c4ccccc4)N3[C@H](c3ccc(O)cc3)[C@@]13C(=O)Nc1ccc(C#CCNC(N)=O)cc13)CC2`, for which the composite z-score in test [1] is 0.55; in test [2], -0.053; in test [3], 0.0095; in test [5], 0.641; in [6] it was -0.566; in test [7], 0.0967. For the same compound, the figures for the composite z-score in test [8], in [9] and in test [10] were 0.694, -0.162 and 0.849, respectively. For the same compound, the z-score in test [4] is -0.256 (inactive).
For the compound `COC(=O)[C@]1(Cc2ccccc2CN=[N+]=[N-])N=C(c2ccc(OCCCO)cc2)O[C@@H]1c1ccccc1`, the composite z-score in test [1] was 1.15; in test [2], -0.0032; in test [3], 0.987; in test [5] it was -1.34; in test [6], -1.08; in test [7], -1.46. In addition, the values for the composite z-score in test [8], in test [9] and in test [10] were -0.869, -1 and 0.53, respectively. Besides, the z-score in [4] was -2.04 (inactive).
`C=CCNC(=O)[C@H]1[C@@H]2C(=O)O[C@@H](c3ccccc3)[C@@H](c3ccccc3)N2[C@@H](c2ccc(O)cc2)[C@]12C(=O)N(C(=O)OCCOC)c1ccc(C#CC3(O)CCCCCC3)cc12`: the composite z-score came out at 1.35 in test [1]; 0.263 in [2]; 0.468 in test [3]; 0.385 in test [5]; 0.716 in test [6]; 0.228 in [7]. Also, the figures for the composite z-score in test [8], in [9] and in test [10] were 0.33, 0.138 and 1.09, respectively. Further, the z-score in [4] was 0.0928 (inactive).
Turning to `COc1cc(C(O)C2C=CC3C(=O)N(C)C(=O)C3N2NC(=O)OC(C)(C)C)cc(OC)c1OC` (stereo not given), the composite z-score in test [1] was found to be 1.27; in test [2], 1.2; in test [3] it was 0.739; in test [5] it was 0.447; in test [6], 0.833; in [7], 0.189. For the same compound, the composite z-score in [8] was 0.234; in test [9], -0.076; in test [10], 0.442. In addition, the z-score in test [4] is 1.21 (inactive).
`CCOC(=O)C1=CC[C@@H](c2cccc(Br)c2)N(S(=O)(=O)c2ccc(C)cc2)[C@H]1c1ccc([N+](=O)[O-])cc1`: the composite z-score in [1] is 1.47; in [2], 0.448; in test [3], -0.0145; in [5] it was 1.2; in test [6], 0.356; in test [7], 0.877. Moreover, the values for the composite z-score in test [8], in test [9] and in test [10] were 1.32, 0.82 and 0.784, respectively. In addition, in test [4], the z-score is -0.183 (inactive).
With `CCCC=C(CCC)[C@@H](NC(=O)Cc1ccccc1)c1ccc(C(=O)OC)cc1`, the composite z-score in [1] is 0.599; in test [2], 1.52; in test [3] it was 1.17; in [5] it was 0.395; in test [6], 0.289; in [7], 0.43. The composite z-score was 0.514 in [8], -0.285 in test [9] and 1.26 in [10]. In addition, the z-score in test [4] is 0.797 (inactive).
Consider `CCCC=C(CCC)[C@@H](NS(=O)(=O)c1cccc2cccnc12)c1ccc(C(=O)OC)cc1`, for which the composite z-score in test [1] was determined as 0.817; in test [2] it was 2.53; in test [3], 1.46; in test [5], 1.58; in test [6] it was 0.0656; in [7] it was 1.8. Besides, the composite z-score worked out at 1.24 in [8], 0.726 in test [9] and 0.948 in [10]. Moreover, in test [4], the z-score was -0.355 (inactive).
